Experimental findings from PubChem BioAssay (EPA / NIEHS) are described below.

The AC50 is the midpoint of the concentration-response curve, whichever way the signal moves.

Inconclusive results are not listed. Calls of active or inactive are those of the source. The calls were made as follows, unless noted: active = hit-call score of the fitted dose curve at least 0.9, where 1 is the maximum; inactive = score below 0.9.

Test [1] addresses Paired box protein Pax-6 (Homo sapiens) (UniProt P26367). In words: ATG_Pax6_CIS: Attagene CIS-FACTORIAL HepG2 Assay for human Paired Box 6 (PAX6) (AID 2282956). As to conditions: HepG2 CIS-FACTORIAL PAX6 reporter transcription, RNA readout; actives raise or lower the signal. Put shortly: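 Fluorescent RT-PCR products separated by capillary electrophoresis report PAX6-linked promoter mRNA in HepG2 cells 24 h post-dose. Curves fitted bidirectionally, DMSO as negative control.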

Test [2] is described as follows: ATG_PPRE_CIS: Attagene CIS-FACTORIAL HepG2 Assay for human Peroxisome Proliferator-activated Response Element (PPRE) (AID 2282958). Particulars: HepG2 PPRE cis-element reporter, Attagene transcription factor profiling; actives raise or lower the signal. Put shortly:
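HepG2 cells transiently transfected with multiplexed cis-element reporter units measure endogenous transcription factor activity. After 24 h compound exposure, reporter mRNA is quantified by RT-PCR, 6-FAM labeling, HpaI digestion and capillary electrophoresis; bidirectional fits are made against DMSO baseline.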

Test [3] in a line: ATG_RORE_CIS: Attagene CIS-FACTORIAL HepG2 Assay for human RAR-related Orphan Receptor Element (RORE) (AID 2282959). As to conditions: HepG2 Attagene cis-factorial RORE reporter, mRNA; actives raise or lower the signal. The procedure, abridged:
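HepG2 cells transiently transfected with multiple cis-element reporter transcription units, exposed to chemical for 24 h. Reporter mRNA quantified by RT-PCR, 6-FAM primer-extension labeling, HpaI digestion and capillary electrophoresis; bidirectional fit versus DMSO baseline.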

Test [4] addresses Transcription factor Sp1 (Homo sapiens) (UniProt P08047). As to the kind of experiment: ATG_Sp1_CIS: Attagene CIS-FACTORIAL HepG2 Assay for human Specificity Protein 1 (Sp1) (AID 2282961). As to conditions: HepG2 Sp1 cis-reporter transcription, actives raise or lower the signal. Put shortly: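 HepG2 cells transiently transfected with multiple reporter transcription units driven by cis-regulatory elements; Sp1-responsive reporter mRNA measured 24 h after dosing by RT-PCR and capillary electrophoresis fluorescence, fitted bidirectionally against DMSO baseline.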

Test [5] in a line: ATG_SREBP_CIS: Attagene CIS-FACTORIAL HepG2 Assay for human Sterol Regulatory Element Binding (SREBP) (AID 2282962). Particulars: HepG2 Attagene cis-factorial SREBP reporter, mRNA; actives raise or lower the signal. The procedure, abridged: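 Endogenous factor activity is measured in HepG2 through multiplexed reporter units under cis-element control. Following a 24 h incubation, reporter transcripts are reverse-transcribed, PCR-amplified and sized by capillary electrophoresis; activity is fitted in both directions relative to DMSO.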

Test [6] concerns the target Signal transducer and activator of transcription 3 (Homo sapiens) (UniProt P40763). In words: ATG_STAT3_CIS: Attagene CIS-FACTORIAL HepG2 Assay for human Signal Transducer and Activator of Transcription 3 (STAT3) (AID 2282963). Particulars: HepG2, Attagene cis-factorial STAT3 reporter transcription; actives raise or lower the signal. Put shortly: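 Fluorescence intensity of 6-FAM-labelled reporter fragments, separated by capillary electrophoresis after RT-PCR, gave the signal. Cells were HepG2 transfected with cis-element reporter units and treated 24 h; fitting was bidirectional relative to DMSO.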

A short description of test [7]: ATG_TA_CIS: Attagene CIS-FACTORIAL HepG2 Assay for human TA Basal Promoter (AID 2282964). As to conditions: HepG2 Attagene CIS-factorial TA basal promoter reporter; actives raise or lower the signal. The procedure, abridged:
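Read-out: fluorescent reporter-transcript fragments resolved by capillary electrophoresis after RT-PCR and HpaI digestion. Source: HepG2 cells carrying transiently transfected multi-reporter cis constructs, treated 24 h. Endpoint fitted bidirectionally relative to DMSO.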

Test [8] is described as follows: ATG_TCF_b_cat_CIS: Attagene CIS-FACTORIAL HepG2 Assay for human T-Cell-Factor with beta-catenin (TCF/b-cat) (AID 2282965). Particulars: HepG2 TCF/beta-catenin cis-reporter transcription, actives raise or lower the signal. The procedure, abridged: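 HepG2 cells transiently transfected with cis-promoter-driven multiplexed reporter units; reporter mRNA measured 24 h after dosing by RT-PCR, FAM labelling, HpaI digestion and capillary electrophoresis. Bidirectional fitting relative to DMSO baseline.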

Test [9] in a line: ATG_TAL_CIS: Attagene CIS-FACTORIAL HepG2 Assay for human TAL Basal Promoter (AID 2282966).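 Also: background control endpoint measuring basal TAL promoter reporter mRNA not a specific factor.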 As to conditions: HepG2 Attagene cis-factorial TAL promoter reporter; actives raise or lower the signal. The procedure, abridged: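 Basal-promoter background-control endpoint from a multiplexed HepG2 reporter panel. Cells were exposed 24 h, then reporter mRNA was read by RT-PCR/CE fluorescence and fitted in both directions relative to DMSO.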

The nature of test [10]: ATG_TGFb_CIS: Attagene CIS-FACTORIAL HepG2 Assay for human Transforming Growth Factor (TGF) (AID 2282967). As to conditions: HepG2 Attagene CIS TGFb reporter, mRNA transcription; actives raise or lower the signal. The procedure, abridged:
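Transient MRTU transfection of HepG2 (FuGene 6). Dose 24 h. TriZol RNA, oligo(dT) RT, PCR, 6-FAM primer extension, HpaI cut, CE. Bidirectional fit, DMSO = baseline.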

The nature of test [11]: ATG_VDRE_CIS: Attagene CIS-FACTORIAL HepG2 Assay for human Vitamin D Receptor Element (VDRE) (AID 2282968). Particulars: HepG2 VDRE cis-reporter transcription, actives raise or lower the signal. Put shortly: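 Compounds were applied for 24 h to HepG2 cells transfected with promoter-regulated reporter units. Total RNA was reverse-transcribed, and reporter amplicons were fluorescently labelled and sized by capillary electrophoresis.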

The target in test [12] is Estrogen receptor (Homo sapiens) (UniProt P03372). As to the kind of experiment: ATG_ERa_TRANS: Attagene TRANS-FACTORIAL HepG2 Assay for human Estrogen Receptor alpha (ERa) (AID 2282970; active = hit-call score of the fitted dose curve at least 0.9, where 1 is the maximum). Particulars: HepG2 Attagene TRANS ERa GAL4 reporter, mRNA. Put shortly: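 Gal4-fusion ERa transactivation, measured as reporter transcript level in transiently transfected HepG2 cells. Exposure 24 h; RT-PCR plus capillary electrophoresis with fluorescence detection.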
Chain of Estrogen receptor (Homo sapiens) (P03372 whole entry, looked up, the tested form may be a part): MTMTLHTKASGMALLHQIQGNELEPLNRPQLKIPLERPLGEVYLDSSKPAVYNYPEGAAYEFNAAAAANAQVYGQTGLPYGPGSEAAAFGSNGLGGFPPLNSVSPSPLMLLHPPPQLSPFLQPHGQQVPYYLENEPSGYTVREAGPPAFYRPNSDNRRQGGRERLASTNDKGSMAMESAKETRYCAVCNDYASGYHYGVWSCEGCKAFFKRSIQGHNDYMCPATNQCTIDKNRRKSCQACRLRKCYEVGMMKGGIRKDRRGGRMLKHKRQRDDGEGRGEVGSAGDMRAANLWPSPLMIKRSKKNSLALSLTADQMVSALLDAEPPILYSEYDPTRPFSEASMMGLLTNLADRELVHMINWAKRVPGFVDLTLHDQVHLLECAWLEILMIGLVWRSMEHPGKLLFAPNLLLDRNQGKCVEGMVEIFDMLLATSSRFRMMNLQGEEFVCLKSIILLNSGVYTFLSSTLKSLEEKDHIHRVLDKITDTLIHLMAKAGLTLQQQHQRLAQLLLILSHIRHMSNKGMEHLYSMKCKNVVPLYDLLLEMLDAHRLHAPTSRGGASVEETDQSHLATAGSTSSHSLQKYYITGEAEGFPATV

Test [13] addresses X-box-binding protein 1 (Homo sapiens) (UniProt P17861). In words: ATG_Xbp1_CIS: Attagene CIS-FACTORIAL HepG2 Assay for human X-box Binding Protein 1 (XBP1) (AID 2282972). As to conditions: HepG2 XBP1 cis-element reporter, Attagene multiplex; actives raise or lower the signal. Put shortly: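 Multiplexed cis-reporter readout in transfected HepG2 liver cells. Exposure lasted 24 hours. Activity in either direction was fitted against DMSO as negative control and baseline.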

A short description of test [14]: ATG_M_19_TRANS: Attagene TRANS-FACTORIAL HepG2 Assay for M19 Transcription Factor (Internal Marker) (AID 2282974; active = hit-call score of the fitted dose curve at least 0.9, where 1 is the maximum). As to conditions: HepG2 Attagene TRANS-FACTORIAL M19 internal marker reporter. The procedure, abridged:
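HepG2 cells transiently transfected with multiple GAL4-UAS reporter transcription units were exposed to chemicals for 24 h. Reporter mRNA was read by RT-PCR, 6-FAM primer extension, HpaI digestion and capillary electrophoresis; gain of signal fitted relative to DMSO.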

Test [15] is described as follows: ATG_Sox_CIS: Attagene CIS-FACTORIAL HepG2 Assay for human SRY-box transcription factor (SOX) (AID 2282960). As to conditions: HepG2 Attagene cis-factorial SOX reporter, mRNA; actives raise or lower the signal. Put shortly:
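HepG2 cells transiently transfected with cis-element-driven multiple reporter transcription units, dosed 24 h; reporter mRNA measured by RT-PCR, FAM labelling, HpaI digestion and capillary electrophoresis. Bidirectional fit versus DMSO baseline.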

For test [16], the target named is Estrogen-related receptor gamma (Homo sapiens) (UniProt P62508). In words: ATG_ERRg_TRANS: Attagene TRANS-FACTORIAL HepG2 Assay for human Estrogen-Related Receptor gamma (ERRg) (AID 2282977; active = hit-call score of the fitted dose curve at least 0.9, where 1 is the maximum;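 also: hits increase reporter signal over DMSO so potencies reflect activators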). As to conditions: HepG2 Attagene TRANS reporter, ERRg transactivation. The procedure, abridged:
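Induction of reporter transcripts through a chimeric NR-Gal4 protein is quantified in transfected human HepG2 liver cells after 24 h chemical exposure, using RT-PCR with capillary electrophoresis detection and DMSO as baseline.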

Test [17] has as its target Steroid hormone receptor ERR1 (Homo sapiens) (UniProt P11474). In words: ATG_ERRa_TRANS: Attagene TRANS-FACTORIAL HepG2 Assay for human Estrogen-Related Receptor alpha (ERRa) (AID 2282971; active = hit-call score of the fitted dose curve at least 0.9, where 1 is the maximum). As to conditions: HepG2 Attagene TRANS reporter, ERRa transactivation. The procedure, abridged: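 HepG2 cells transiently transfected with GAL4-UAS reporter units and chimeric NR-Gal4 constructs; after 24 hour compound incubation, reporter mRNA quantified by RT-PCR, fluorescent labelling and capillary electrophoresis, gain of signal versus DMSO.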

The nature of test [18]: ATG_GAL4_TRANS: Attagene TRANS-FACTORIAL HepG2 Assay for GAL4 (Internal Marker) (AID 2282976; active = hit-call score of the fitted dose curve at least 0.9, where 1 is the maximum). Particulars: HepG2 Attagene TRANS GAL4 internal marker reporter. Put shortly:
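Background-control readout: GAL4-UAS reporter transcript in transiently transfected HepG2 cells after 24 h compound exposure. Measured by RT-PCR, 6-FAM primer extension, HpaI digest and capillary electrophoresis; gain-of-signal fit versus DMSO.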

Test [19] addresses Nuclear receptor subfamily 1 group I member 3 (Homo sapiens) (UniProt Q14994). In words: ATG_CAR_TRANS: Attagene TRANS-FACTORIAL HepG2 Assay for human Constitutive Androstane Receptor (CAR) (AID 2282969; active = hit-call score of the fitted dose curve at least 0.9, where 1 is the maximum;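 also: activators raise reporter mRNA above DMSO so AC50 marks induction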). Particulars: HepG2 Attagene TRANS-FACTORIAL CAR reporter. The procedure, abridged:
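Transiently transfected HepG2, multiplex TRANS reporters (CAR-Gal4 chimera driving GAL4-UAS reporter). 24 h dosing. Readout: reporter transcript by RT-PCR + capillary electrophoresis, fluorescence intensity; positive direction vs DMSO.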

Chain of Paired box protein Pax-6 (Homo sapiens) (P26367 whole entry, looked up): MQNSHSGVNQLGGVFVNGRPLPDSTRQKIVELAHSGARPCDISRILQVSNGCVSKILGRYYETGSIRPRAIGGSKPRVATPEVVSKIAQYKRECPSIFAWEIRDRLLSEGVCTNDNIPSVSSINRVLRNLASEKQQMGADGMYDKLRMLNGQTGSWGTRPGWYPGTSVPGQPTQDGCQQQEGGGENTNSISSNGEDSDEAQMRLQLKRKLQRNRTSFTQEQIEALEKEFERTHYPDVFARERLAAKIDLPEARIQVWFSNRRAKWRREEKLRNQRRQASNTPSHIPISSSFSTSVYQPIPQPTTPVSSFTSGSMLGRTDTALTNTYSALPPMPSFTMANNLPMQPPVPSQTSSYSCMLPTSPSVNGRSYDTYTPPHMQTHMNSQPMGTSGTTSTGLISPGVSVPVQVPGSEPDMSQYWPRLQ
Chain of Nuclear receptor subfamily 1 group I member 3 (Homo sapiens) (Q14994 whole entry, looked up, the tested form may be a part): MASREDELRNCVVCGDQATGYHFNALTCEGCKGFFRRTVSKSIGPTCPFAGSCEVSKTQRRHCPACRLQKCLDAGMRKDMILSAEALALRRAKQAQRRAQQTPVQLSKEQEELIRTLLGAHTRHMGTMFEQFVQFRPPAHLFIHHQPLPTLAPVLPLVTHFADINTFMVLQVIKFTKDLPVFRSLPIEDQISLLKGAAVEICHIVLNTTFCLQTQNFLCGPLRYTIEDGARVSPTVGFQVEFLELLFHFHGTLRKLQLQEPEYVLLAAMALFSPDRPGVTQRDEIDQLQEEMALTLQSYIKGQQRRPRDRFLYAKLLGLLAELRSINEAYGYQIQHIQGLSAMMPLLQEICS
Chain of X-box-binding protein 1 (Homo sapiens) (P17861 whole entry, looked up): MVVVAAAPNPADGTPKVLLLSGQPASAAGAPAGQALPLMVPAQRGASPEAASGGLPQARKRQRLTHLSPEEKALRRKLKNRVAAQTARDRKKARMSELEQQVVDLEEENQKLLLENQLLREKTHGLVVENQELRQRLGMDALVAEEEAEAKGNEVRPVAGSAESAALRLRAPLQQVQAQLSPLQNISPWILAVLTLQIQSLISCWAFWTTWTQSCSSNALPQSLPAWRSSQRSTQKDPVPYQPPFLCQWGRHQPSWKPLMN
Chain of Signal transducer and activator of transcription 3 (Homo sapiens) (P40763 whole entry, looked up, the tested form may be a part): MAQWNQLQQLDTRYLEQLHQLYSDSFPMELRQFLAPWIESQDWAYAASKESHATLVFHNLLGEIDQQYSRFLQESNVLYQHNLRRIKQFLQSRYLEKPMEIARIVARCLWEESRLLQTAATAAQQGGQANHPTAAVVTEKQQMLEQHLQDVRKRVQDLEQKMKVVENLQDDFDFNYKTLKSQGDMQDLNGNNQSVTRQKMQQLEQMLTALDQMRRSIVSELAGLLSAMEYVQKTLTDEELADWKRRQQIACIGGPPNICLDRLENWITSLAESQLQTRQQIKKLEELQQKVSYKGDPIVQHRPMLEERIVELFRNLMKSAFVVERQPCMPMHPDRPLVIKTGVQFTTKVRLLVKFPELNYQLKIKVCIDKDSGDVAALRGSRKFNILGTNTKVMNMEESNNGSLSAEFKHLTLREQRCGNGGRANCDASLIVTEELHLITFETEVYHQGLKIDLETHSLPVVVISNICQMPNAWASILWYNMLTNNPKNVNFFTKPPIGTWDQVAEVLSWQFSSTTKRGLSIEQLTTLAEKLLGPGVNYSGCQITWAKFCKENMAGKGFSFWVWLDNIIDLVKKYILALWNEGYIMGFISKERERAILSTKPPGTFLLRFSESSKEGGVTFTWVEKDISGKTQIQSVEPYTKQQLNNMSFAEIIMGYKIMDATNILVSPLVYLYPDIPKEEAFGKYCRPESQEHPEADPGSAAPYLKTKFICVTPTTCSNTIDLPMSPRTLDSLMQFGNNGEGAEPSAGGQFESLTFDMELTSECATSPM
Chain of Transcription factor Sp1 (Homo sapiens) (P08047 whole entry, looked up): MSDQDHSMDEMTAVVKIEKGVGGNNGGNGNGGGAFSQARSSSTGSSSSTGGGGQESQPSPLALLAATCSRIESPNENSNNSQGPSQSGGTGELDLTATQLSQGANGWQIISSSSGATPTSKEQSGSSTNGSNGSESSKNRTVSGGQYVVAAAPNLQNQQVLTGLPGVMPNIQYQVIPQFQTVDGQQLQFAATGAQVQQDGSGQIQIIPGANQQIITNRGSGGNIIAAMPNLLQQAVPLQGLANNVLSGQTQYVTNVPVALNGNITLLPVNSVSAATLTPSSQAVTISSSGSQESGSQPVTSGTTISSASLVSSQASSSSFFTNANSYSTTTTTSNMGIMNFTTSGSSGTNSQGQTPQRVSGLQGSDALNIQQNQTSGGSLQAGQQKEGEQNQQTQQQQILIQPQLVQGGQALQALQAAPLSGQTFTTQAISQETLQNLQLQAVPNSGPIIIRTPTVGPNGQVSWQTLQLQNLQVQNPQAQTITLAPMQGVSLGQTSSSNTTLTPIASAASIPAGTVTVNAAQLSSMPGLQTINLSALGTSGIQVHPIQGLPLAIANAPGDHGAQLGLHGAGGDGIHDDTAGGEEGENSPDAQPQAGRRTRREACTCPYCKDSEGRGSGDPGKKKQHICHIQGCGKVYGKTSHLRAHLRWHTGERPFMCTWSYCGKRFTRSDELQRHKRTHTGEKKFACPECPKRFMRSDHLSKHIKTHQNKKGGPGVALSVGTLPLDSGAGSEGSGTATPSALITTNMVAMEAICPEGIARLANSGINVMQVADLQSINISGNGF
Chain of Estrogen-related receptor gamma (Homo sapiens) (P62508 whole entry, looked up, the tested form may be a part): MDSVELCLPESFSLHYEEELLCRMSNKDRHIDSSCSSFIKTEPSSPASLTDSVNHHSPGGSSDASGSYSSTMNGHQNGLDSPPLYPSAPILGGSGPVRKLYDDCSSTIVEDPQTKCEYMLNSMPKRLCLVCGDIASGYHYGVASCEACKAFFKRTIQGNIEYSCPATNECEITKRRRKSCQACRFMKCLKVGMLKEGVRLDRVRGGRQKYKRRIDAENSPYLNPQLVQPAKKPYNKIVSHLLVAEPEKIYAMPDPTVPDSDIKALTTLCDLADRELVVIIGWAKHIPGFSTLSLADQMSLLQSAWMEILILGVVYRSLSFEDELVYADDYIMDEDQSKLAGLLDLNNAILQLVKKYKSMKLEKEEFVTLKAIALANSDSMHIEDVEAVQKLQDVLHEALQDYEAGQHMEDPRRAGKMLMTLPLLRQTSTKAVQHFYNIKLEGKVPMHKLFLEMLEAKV
Chain of Steroid hormone receptor ERR1 (Homo sapiens) (P11474 whole entry, looked up, the tested form may be a part): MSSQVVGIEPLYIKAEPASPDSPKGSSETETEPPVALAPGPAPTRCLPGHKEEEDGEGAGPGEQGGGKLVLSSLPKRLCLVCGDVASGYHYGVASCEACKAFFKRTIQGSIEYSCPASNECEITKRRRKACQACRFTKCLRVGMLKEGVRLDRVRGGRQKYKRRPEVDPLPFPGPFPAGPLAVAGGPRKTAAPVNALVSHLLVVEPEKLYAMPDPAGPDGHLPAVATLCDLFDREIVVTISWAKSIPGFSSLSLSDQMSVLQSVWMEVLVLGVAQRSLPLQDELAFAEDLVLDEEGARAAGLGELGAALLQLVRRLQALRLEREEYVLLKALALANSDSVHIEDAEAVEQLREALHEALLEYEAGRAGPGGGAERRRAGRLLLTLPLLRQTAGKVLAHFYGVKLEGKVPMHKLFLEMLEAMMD

Turning to `COC(=O)C1=C(C)NC(C)=C(C(=O)OCCN(C)Cc2ccccc2)C1c1cccc([N+](=O)[O-])c1` (stereo not drawn), the half-maximal activity concentration (AC50) in test [1] was 20.5 µM (active); in test [10], 131 µM (active); in [11] it was 0.227 µM (active). In addition, the call in [2], in test [3], in test [4], in test [5], in test [6] and in test [7] was inactive. Moreover, the outcome in test [8], in test [9], in [12], in [13] and in [14] was inactive.
For the compound `COc1cc(C=O)ccc1OC(=O)C(C)C`, the outcome in test [1], in test [2], in test [3], in test [15], in [4] and in test [6] was inactive. The call in [8], in test [9], in test [10], in [13], in test [14] and in [16] was inactive.
With `C=CC(=O)OCCn1c(=O)n(CCOC(=O)C=C)c(=O)n(CCOC(=O)C=C)c1=O`, the AC50 in test [1] is 15.7 µM (active); in test [4], 8.63 µM (active); in test [6] it was 27 µM (active); in test [8], 9.02 µM (active); in test [11], 4.16 µM (active); in test [13] it was 8.6 µM (active). The result in test [2], in test [3], in [15], in [5], in test [7] and in test [9] was inactive. Also, the call in [10], in test [17], in test [18] and in [16] was inactive.
As to `CCCC/C=C\CCCCCCCCCC=O`, the call in test [1], in test [2], in test [3], in [15], in test [4] and in [5] was inactive. The compound was called inactive in test [6], in [8], in test [9], in test [10], in test [11] and in [17]. Moreover, the result in [13], in test [14], in test [18] and in [16] was inactive.
As to `CC(C)(C)C(=O)c1ccccc1`, the compound was classed as inactive in [1], in test [3], in [15], in test [4], in [5] and in test [6]. Also, the outcome in test [8], in [9], in [10], in test [11], in test [12] and in test [13] was inactive.
As for `C[Si](O[Si](C)(C)C)O[Si](C)(C)C`, the outcome in test [1], in [2], in test [3], in test [15], in [5] and in test [6] was inactive. Also, the compound was classed as inactive in [7], in test [8], in [9], in [10], in test [11] and in [19]. Further, in test [13], the call was inactive.
Turning to `CC1(C)[C@H]2CC[C@]1(C)[C@H](O)C2`, the compound was called inactive in test [1], in test [3], in [15], in [4], in test [5] and in test [6]. Moreover, the outcome in test [7], in [8], in test [9], in test [10], in [19] and in test [13] was inactive. For the same compound, in test [18], the compound was called inactive.
Take `C=O`: the call in test [1], in test [15], in test [6], in [7], in [8] and in test [9] was inactive. The outcome in [10], in test [11], in test [19], in test [13], in test [14] and in test [16] was inactive.
